Screens (PubChem)
CHRM1 antagonist: antagonists of human M1 muscarinic receptor. inhibition, % at 3 µM. P11229. AID 588852. 1.3% of 360,000 active. CHO-K1 hM1, Fluo-8 calcium fluorescence, ACh EC80 antagonist;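 active = percent inhibition above its own plate's cutoff, namely the mean of that plate's compound wells plus 3 SD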;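 note: peak over basal fluorescence ratio during 140 s after agonist addition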
Target sequence (P11229 whole entry, looked up): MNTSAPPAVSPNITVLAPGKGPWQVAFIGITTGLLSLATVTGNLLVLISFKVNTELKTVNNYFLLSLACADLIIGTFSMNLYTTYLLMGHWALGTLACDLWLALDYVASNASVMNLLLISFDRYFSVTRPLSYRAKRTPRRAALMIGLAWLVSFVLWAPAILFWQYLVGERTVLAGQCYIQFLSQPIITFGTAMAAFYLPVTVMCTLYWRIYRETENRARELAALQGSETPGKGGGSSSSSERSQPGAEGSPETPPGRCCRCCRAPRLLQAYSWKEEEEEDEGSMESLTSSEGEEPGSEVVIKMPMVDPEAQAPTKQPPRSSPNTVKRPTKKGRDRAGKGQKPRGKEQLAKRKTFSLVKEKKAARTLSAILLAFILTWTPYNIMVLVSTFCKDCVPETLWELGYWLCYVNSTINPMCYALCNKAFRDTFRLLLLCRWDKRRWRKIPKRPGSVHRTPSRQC
CHO-K1 Ca PAM: M1 PAM counterscreen hit in parental CHO-K1 cells; ATP EC20, Fluo-8 calcium fluorescence; 0% at ATP EC20, 100% at ATP max; activation, % at 3 µM; 0.02% of 360,000 active;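 active = activation above the run cutoff, the mean activation of all test compounds plus 3 SD, cut at about 40% in these data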;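 note: peak over basal fluorescence ratio in a 140 s read after ATP addition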
M1 ag parental: M1 agonist counterscreen hit in parental CHO-K1 cells; AID 602248; activation, % at 3 µM; 0.48% of 360,000 active; Fluo-8 calcium fluorescence; scaled to maximal ATP response, vehicle zero; in the data active = activation above about 15%;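 note: untransfected CHO-K1 host cells lacking M1 receptor as counterscreen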
CHO-K1 Ca antag: counter-screen for M1 antagonists: effect in parental CHO-K1 cells | ATP-induced calcium, Fluo-8 fluorescence | inhibition, % at 3 µM | 0.6% of 360,000 active | AID 602250;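 active = inhibition above a per-plate cutoff, the plate's mean sample inhibition plus 3 SD, cut at about 24% in these data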
CHRM1 agonist: agonists of human M1 muscarinic receptor; P11229; activation, % at 3 µM; 0.33% of 360,000 active; CHO-K1 hM1, Fluo-8 calcium fluorescence, agonist mode; 0% DMSO, 100% acetylcholine EC100;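 active = activation above the run's mean compound activation plus 3 SD, cut at about 16% in these data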;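 note: peak over basal fluorescence ratio within a 140 s kinetic read after compound addition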
CHRM1 PAM: potentiates human M1 receptor response to acetylcholine; 0.088% of 360,000 active; CHO-K1 hM1, Fluo-8 calcium fluorescence, ACh EC20; 0% = ACh EC20, 100% = maximal ACh; activation, % at 3 µM; P11229; in the data active = activation above about 19%, passing the limit was not always enough
Large screens that a line does not name were inactive. Most compounds without a hit are left out; they make up all but 2.3% or so of the library.

Cc1ccc(S(=O)(=O)CCC(=O)NCCN2C(=O)S/C(=C\c3ccccc3)C2=O)cc1	M1 ag parental 19
CCc1ccc(CNn2cnnc2SCC(=O)NC(C)(C)C)cc1	none
O=C(Cn1c2ccccc2c(=O)c2ccccc21)Nc1ccccc1F	none
CCc1ccc(C(=O)C[n+]2cccc3cc(OC)ccc32)cc1	CHRM1 antagonist 59
CCCCOc1ccc(S(=O)(=O)Nc2cccnc2)cc1	M1 ag parental 30.4
C=CCC1(CC=C)CCCN1C(=O)c1cc(COc2ccc(C)nc2)on1	CHRM1 antagonist 55, M1 ag parental 16, CHO-K1 Ca antag 49
Cc1nc2nc(C)c(CCC(=O)NC(C)c3ccc4c(c3)OCCO4)c(C)n2n1 (centres undefined)	CHRM1 antagonist 68
Cc1cc(C)c(NC(=O)CN(C)CC(=O)Nc2cccc(S(=O)(=O)N(C)c3ccccc3)c2)c(C)c1	CHRM1 antagonist 36
O=C(COc1ccc(Br)cc1)N(Cc1nnc(-c2ccccc2Cl)o1)C1CC1	CHRM1 antagonist 37.4
COC(=O)C1(CCSC)NC(c2ccc(O)c(OC)c2)C2C(=O)N(c3ccc(C)cc3)C(=O)C21 (centres undefined)	CHRM1 agonist 25
CCOc1ncccc1C(=O)OCC(=O)Nc1cc(C(C)(C)C)ccc1OC	none
C/C(Cn1nc([N+](=O)[O-])cc1C)=N\NC(=O)c1ccc(O)cc1O	none
Cc1ccc2nc3c(cc(C(=O)NC4CCS(=O)(=O)C4)n3Cc3ccccc3)c(=O)n2c1 (centres undefined)	none
S=c1[nH]nc(COc2ccccc2)n1Cc1ccccc1	none
NC(=O)CSc1nc2ccccc2n1Cc1ccccc1	M1 ag parental 22.5
OC(c1ccc(Cl)cc1)c1ncc(-c2cccc(F)c2)[nH]1 (centres undefined)	none
CC(C)(C)c1ccc(OCCCNC2CCCC2)cc1	CHRM1 antagonist 22
COc1ccc(NC(=O)C2CCN(C(=O)c3ccccc3)CC2)c(OC)c1	CHRM1 antagonist 61
NC(=O)c1ccc(NC(=O)COc2coc(CN3CCc4ccccc4C3)cc2=O)cc1	M1 ag parental 16
O=C(Nc1ccc(S(=O)(=O)N2CCc3ccccc3C2)cc1)C1CCCO1 (centres undefined)	none
CCOC(=O)C1CCCN(C(=O)COc2ccc(S(=O)(=O)N3CCOCC3)cc2)C1 (centres undefined)	CHRM1 agonist 31.3
COc1ccc(NC(=O)Nc2ccc(F)c(Cl)c2)cc1	none
COc1ccccc1CNC(=O)N1CCN(c2ccccc2Cl)CC1	none
COc1cc(C(C)=O)ccc1OCCCN1CCC(Cc2ccccc2)CC1	CHRM1 antagonist 44
COC(=O)c1ccc(NC(=O)C2CC3CCC2C3)cc1 (centres undefined)	none
CC1CCCN(C(=O)CNC(=O)c2ccco2)C1 (centres undefined)	none
CCOC(=O)C1CCCN(C(=O)/C=C/c2cc(OC)c(OC)c(OC)c2)C1 (centres undefined)	CHRM1 agonist 23.9
O=C(Nc1ccc(Cl)cc1)C1C2CCCCC21 (centres undefined)	none
O=C(COC(=O)COc1ccccc1)NC1CCS(=O)(=O)C1 (centres undefined)	none
Cn1c(=O)c(-c2cccc(Cl)c2)c(O)c2ccccc21	none
C#Cc1ccc(CN2CCC(C(=O)Nc3ccc(Oc4ccccc4)nc3)CC2)cc1	none
CCCn1c(N)c(N(CCOC)C(=O)c2c(CC)noc2C)c(=O)[nH]c1=O	none
Cc1ccc(-c2[nH]ncc2/C=N/n2c(COc3ccccc3)nc3ccccc3c2=O)cc1	CHRM1 antagonist 29
COc1ccc(C(=O)OC(C)C(=O)NC2CCCCC2C)cc1S(=O)(=O)N1CCOCC1 (centres undefined)	none
O=C(CNC1CCN(Cc2ccccc2)CC1)Nc1ccc(S(=O)(=O)N2CCCCC2)cc1	CHRM1 antagonist 44.3
Cc1cc(Cl)c(OCCOCCN2CCC(C)CC2)c(Br)c1	CHRM1 antagonist 55
CCOc1ccccc1-c1ccc2nccn2c1	CHRM1 antagonist 61
CCc1ccc(/C=N/NC(=O)c2nnn(-c3nonc3N)c2C(C)C)cc1	CHRM1 agonist 33
O=C(O)c1cccc([N+](=O)[O-])c1C(=O)Nc1ccc2ccccc2c1	none
CC(=O)c1c(N2CCCCC2)nc(=S)n(-c2ccccc2)c1C	none
CC1CCN(CCCCOc2ccccc2Br)CC1	none
N#Cc1cc(NC(=O)c2ccc(Cl)cc2)ccc1Sc1ccccc1	CHRM1 antagonist 32
Cc1ccc(NC(=O)C2CCN(S(=O)(=O)c3ccc(N4CCCC4=O)cc3)CC2)cc1Cl	CHRM1 antagonist 47, M1 ag parental 16, CHO-K1 Ca antag 32
C=CCn1c(COc2ccc(CC)cc2)nnc1SC/C(O)=C(\C#N)c1nc2ccccc2[nH]1	CHO-K1 Ca antag 26
CC[C@@H](C)[C@@H]1CN([C@@H](C)CN2CCC[C@H]2CN2C(N)=NC[C@H]2CC(C)C)C(=N)N1CCc1ccc(Cl)c(Cl)c1	CHRM1 antagonist 39
CCOCCn1ccc2c(OCC(=O)Nc3ccccc3OC)cccc2c1=O	CHRM1 antagonist 30
CN(C)c1ccc(CN2CCC(C(=O)NC(c3ccc(F)cc3)c3ccc4ccccc4n3)CC2)cc1 (centres undefined)	CHRM1 antagonist 54
Cc1nc2ccc(NS(=O)(=O)c3ccc(F)c(C)c3)cc2[nH]1	none
CN(C)C(CNC(=O)CCc1nc2sc3c(c2c(=O)[nH]1)CCCC3)c1ccccc1 (centres undefined)	none
COc1ccccc1CNC(=O)C1CCC(=O)N(CCCc2ccccc2)C1 (centres undefined)	CHO-K1 Ca antag 32
CCc1cc(C(=O)Cc2ccccn2)c(O)cc1O	none
Oc1ccc(Cl)cc1/C=N/c1nccs1	none
O=C(NCCN1CCOCC1)c1cccc(S(=O)(=O)Nc2ccc(Br)cc2)c1	none
O=C(CNC(=O)c1ccco1)NNC(=O)c1n[nH]c(=O)c2ccccc12	none
COc1ccc(CN(C)C(C)C(=O)Nc2ccc(S(=O)(=O)N3CCCCC3)cc2)cc1F (centres undefined)	none
CC12CN3CC(C)(CN(C1)C3c1ccccc1)C2O (centres undefined)	none
O=C(Nc1ccc(S(=O)(=O)Nc2ncccn2)cc1)C(F)(F)F	none
Cc1cc(C(C)(C)C)ccc1OCCOCCN1CCCC1	CHRM1 antagonist 33
O=S(=O)(Nc1ncn[nH]1)c1ccc2ccccc2c1	none
CCCc1cc(=O)n2[nH]c(NC(=O)c3ccco3)nc2n1	none
COc1ccc(C2CC(c3cccc(C(F)(F)F)c3)=NN2c2ccc(S(N)(=O)=O)cc2)cc1 (centres undefined)	none
CCc1ccc(NC(=O)CSc2nc3ccccc3c(=O)n2CCCC(=O)N2CCCC2)cc1	CHO-K1 Ca antag 25
O=C(O)c1ccc(N/N=C/c2cn(Cc3ccccc3F)c3ccccc23)cc1	M1 ag parental 23.1
CN(C)CCCNc1ncnc2c1c(-c1ccccc1)cn2-c1ccccc1	none
